Among the data in PubChem BioAssay AID651789 (National Center for Advancing Translational Sciences (NCATS), 2012) are Potency values, retold here.

Results filed as inconclusive are left out. Entries that show only a call come without a potency. The source made the active and inactive calls. Calls follow the shape of the dose curve; as a rule, active = well fitted inhibition curve with a large enough effect; inconclusive = small, poorly fitted or top-dose-only effect; inactive = no such curve, though single readings can be large or run the other way.
Potency is read from the fitted curve at half-maximal effect.

This test is described as follows: Acumen qHTS Assay for Inhibitors of the mTORC1 Signaling Pathway in WT MEF Cells: Hit Validation. Also: nearly all actives have a fitted effect of over 60% in size. The conditions noted are these: Acumen imaging; series mostly up to 37.3 µM. From the text: The mammalian target of rapamycin (mTOR) is an intracellular serine/threonine kinase Aberrant regulation of mTOR signaling plays a causative role in a number of human diseases, including cancer, benign tumors such as lymphangioleiomyomatosis (LAM) and Tuberous Sclerosis Complex (TSC), and metabolic diseases such as diabetes and obesity. This project aims to identify inhibitors of ribosomal protein S6 (rpS6) phosphorylation. The phosphorylation of rpS6 is a key event downstream of mTOR activation. The assay uses a phospho-specific antibody of phospho-rpS6 to detect inhibitors of mTOR activation. Mutations in the Tsc1 and Tsc2 genes are the underlying genetic lesions responsible for TSC, causing constitutive activation of the mTORC1 pathway and leading to profound effects on cell metabolism. Aberrant metabolism in cancer has recently received significant attention as a target to develop therapeutic agents in the treatment of cancer.1 As Tsc2-/- cells have lost the ability to respond to energy and growth factor deprivation, these cells are unable to properly down regulate cellular biosynthetic processes in response to metabolic stress, and are thus extremely sensitive to glucose deprivation-induced death.2 A central goal of this project is to explore the unique cell survival and metabolic properties of cells with Tsc1 or Tsc2 by screening for compounds that selectively target the Tsc2-/- MEFs by screening both Tsc2-/- and WT MEF cell lines. We hope to better understand these aspects of TSC physiology in order to exploit them for therapeutic benefit.
NIH Molecular Libraries Probe Production Centers Network [MLPCN]
NIH Chemical Genomics Center [NCGC]
Assay Submitter (PI): Blenis, John; Harvard University
For quantitative high throughput analysis of mTORC1 signaling, we developed a cell-based assay for immuno-fluorescence based detection of rpS6 phosphorylation on the Acumen Explorer that will be used a platform for the primary small molecule screen. Mouse embryonic fibroblasts (MEFs) are cultured in 1536-well plates using DMEM + 10% FBS. Twenty-four hrs after plating, test compounds (solubilized in DMSO) are delivered and incubated with the cells for 24 hrs at 37 degree Celsius. Following the incubation, media with compound is aspirated and the cells are fixed in 4% paraformaldehyde (PFA) containing PBS + 0.2% TX-100. Next, PFA is aspirated, cells are washed two times with PBS plus 0.2% TX-100 and the cells are blocked for 1 hr at room temperature (blocking buffer: LiCOR Blocking Buffer plus 0.2% TX-100). This is followed by aspiration and staining with Alexa-488 conjugated-phospho-rpS6 Ser235/236 antibody for 2 hours at room temperature (Cell Signaling Technology # 4803, 1:50 dilution in blocking buffer). Cells are washed two times with PBS plus 0.2% TX-100, and stained with 10 uM propidium iodide (PI) for 20-25 minutes for cell number measurement (1:500 dilution of Hoescht staining is also added for IN Cell imaging). The plates are scanned on the Acumen Explorer laser scanning instrument (TTP Labtech) using the 488nm laser for simultaneous excitation of the Alexa-488 and PI. […] Fluorescence emission from the PI stain is selected using a 575-640 nm band pass filter. The normalized phospho-S6 staining is calculated as the ratio of the integrated Alexa 488 intensity divided by the integrated PI intensity for the single concentration rapamycin control (7.5 nM) and DMSO columns. […] Inhibition of the pathway is defined based on the normalized phospho-S6 intensity in rapamycin treated cells. Active cells are defined as those with a normalized phospho-S6 staining above this threshold, and each treatment is reported as the % positive cells in the well, where thresholds are defined by selecting wells with the highest and lowest signal and differentiating between the % non-active and % active populations. In addition to the pathway specific phospho-S6 endpoint, the number of PI stained cells from the Acumen is recorded as a measure of cell viability. […]
(qHTS replaces the single test concentration by a dilution series.)
Regarding `O=C(Nc1ccon1)c1cccn(Cc2cccc(Cl)c2)c1=O`, the Potency result was “inactive”.
In the case of `Cc1ccccc1-n1c(/C=C/c2ccccc2F)nc2ccccc2c1=O`, the Potency result was “inactive”.
As for `CCN(CC)C(=O)c1ccc(NC(=O)CCn2nc(-c3ccc(C)cc3)c3ccccc3c2=O)cc1`, the entry is “inactive”; as for `CN[C@@H]1C[C@@]2(C)O[C@@H]([C@@H]1OC)n1c3ccccc3c3c4c(c5c6ccccc6n2c5c31)C(=O)NC4`, 32.5 nM (active).
Take `Cc1ccccc1-n1c(/C=C/c2c(C)[nH]c3ccccc23)nc2ccccc2c1=O`: the Potency is 1850 nM (active).
The value for `Cc1cccc(CN2CCc3nc(N4CCN(c5ccccn5)CC4)ncc3C2)c1` was “inactive”; that for `CCCOC(=O)c1c(C)oc2c1cc(NS(=O)(=O)c1ccc(OCC)cc1)c1ccccc12` was 656 nM (active).
The value for `CCN(CC)CCSc1nc2ccccc2c(=O)n1-c1ccc(Cl)cc1` was “inactive”; that for `CCOc1ccc(NC(=O)CSc2oc(-c3ccccc3)nc2S(=O)(=O)c2ccc(Cl)cc2)cc1` was 3690 nM (active); that for `Cc1ccc(-n2c(/C=C/c3ccc(Br)s3)nc3ccccc3c2=O)cc1C` was “inactive”.
As for `Cc1ccccc1-c1nc(CN2C(=O)CN=C(c3ccccc3)c3ccccc32)c(C)o1`, the entry is “inactive”.
Consider `CCOc1ccc(CN(CCc2ccc3c(c2)OCO3)Cc2ccc(C)cc2)cc1`, for which the Potency result is “inactive”.
In the case of `CCOc1ccc(N(C(C)C(=O)Nc2cc(Cl)ccc2OC)S(C)(=O)=O)cc1` (stereo not drawn), the Potency was 3690 nM (active).
